Experimental data taken from PubChem BioAssay AID492992 (Johns Hopkins Ion Channel Center, 2010).
The whole screen tested about 4,900 compounds, of which about 2,100 (43%) were called active.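 Rule for the calls: active = thallium signal inhibited by more than 5 SD of the compound-free buffer control wells, on both duplicate plates; inactive = the rest.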 The set was probably picked from earlier hits. Only a selection was taken, and actives are over-represented in it overall.

target: Potassium channel subfamily K member 9 (Homo sapiens) (UniProt Q9NPC2); assay: KCNK9 potassium channel inhibitors, confirmation, HEK293 cells, thallium flux, duplicate (AID 492992); settings: FluxOR thallium flux fluorescence, at 10 µM; active compounds read high;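 for inhibition: 0% = assay buffer control wells without compound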
Sequence (Q9NPC2 whole entry, looked up): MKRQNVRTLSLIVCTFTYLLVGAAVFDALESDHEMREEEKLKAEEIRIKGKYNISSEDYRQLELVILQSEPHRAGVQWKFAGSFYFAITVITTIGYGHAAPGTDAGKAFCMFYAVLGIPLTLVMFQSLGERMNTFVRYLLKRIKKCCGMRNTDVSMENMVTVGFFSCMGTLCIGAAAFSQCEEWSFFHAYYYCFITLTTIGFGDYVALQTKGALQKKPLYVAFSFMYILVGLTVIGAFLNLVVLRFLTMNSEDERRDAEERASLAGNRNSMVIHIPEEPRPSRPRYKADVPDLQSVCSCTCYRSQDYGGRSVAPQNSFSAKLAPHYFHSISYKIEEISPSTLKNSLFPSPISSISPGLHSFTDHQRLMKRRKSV

| Compound | inhibition |
| --- | --- |
| CCCCCCN=C(CC)c1c(O)n(CCCC)c(=O)[nH]c1=O | 46.5% (active) |
| CC(C)n1c(=O)c(C=Nc2ccc(Br)cc2)c(O)n(Cc2ccco2)c1=O | inactive |
| CC(C)(C)c1ccc(OC(=O)N2CCCCC2)cc1 | inactive |
| CCCCCCCCCCCCn1ccc(=N)cc1 | 52.5% (active) |
| CCOC(=O)C1SC2(C(F)(F)C(F)F)CC1(O)c1c(c(OC)c3occc3c1OC)O2 (stereo unspecified) | 23.5% (active) |
| CC(C)(C)c1ccc(CN2C(=O)CN=C(c3ccccc3)c3ccccc32)cc1 | 59% (active) |
